Hit rate of the full screen: of about 1,300 compounds, about 380 (29%) were called active. Inconclusive results (about 37%) are left out. Calls follow the shape of the dose curve; as a rule, active = well fitted inhibition curve with a large enough effect; inconclusive = small, poorly fitted or top-dose-only effect; inactive = flat fitted curve, though single readings scatter. This is one part of the list. Entries that show only a call come without a potency.
Potency is read from the fitted curve at half-maximal effect.

Sequence of Thyrotropin receptor (Homo sapiens) (P16473 whole entry, looked up): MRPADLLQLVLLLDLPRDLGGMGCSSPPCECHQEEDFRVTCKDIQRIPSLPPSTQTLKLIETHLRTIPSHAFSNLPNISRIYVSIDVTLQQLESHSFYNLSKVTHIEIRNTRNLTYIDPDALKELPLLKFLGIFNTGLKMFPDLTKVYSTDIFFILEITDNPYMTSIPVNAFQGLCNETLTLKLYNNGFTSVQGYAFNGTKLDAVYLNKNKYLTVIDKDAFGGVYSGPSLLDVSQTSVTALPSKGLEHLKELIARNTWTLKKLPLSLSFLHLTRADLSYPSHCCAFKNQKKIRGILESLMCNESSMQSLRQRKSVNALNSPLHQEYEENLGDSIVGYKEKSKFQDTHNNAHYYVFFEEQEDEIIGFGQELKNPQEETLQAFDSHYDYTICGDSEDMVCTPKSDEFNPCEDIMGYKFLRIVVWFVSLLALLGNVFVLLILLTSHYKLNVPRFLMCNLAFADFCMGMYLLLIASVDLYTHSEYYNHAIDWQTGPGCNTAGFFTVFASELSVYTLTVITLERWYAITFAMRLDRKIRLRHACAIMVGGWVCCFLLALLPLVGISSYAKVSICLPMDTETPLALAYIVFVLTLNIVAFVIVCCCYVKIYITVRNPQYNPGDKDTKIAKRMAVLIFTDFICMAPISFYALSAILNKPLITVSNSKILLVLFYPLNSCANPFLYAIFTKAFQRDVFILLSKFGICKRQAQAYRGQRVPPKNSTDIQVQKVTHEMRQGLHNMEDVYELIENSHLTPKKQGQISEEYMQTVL

This assay concerns the target Thyrotropin receptor (Homo sapiens) (UniProt P16473). Nature of the assay: qHTS for antagonists of the Thyroid Stimulation Hormone Receptor: Hit Validation in Primary Screen. Also: nearly all actives have a fitted effect of over 80% in size. As to conditions: TSHR-expressing cells, cAMP antagonist mode; series mostly up to 58 µM. The essentials:
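TSHR-expressing cells were pretreated with compound, then stimulated with TSH at EC80 (4nM final) for 2 hours at 37 deg C. Cellular cAMP measured by competitive HTRF (anti-cAMP cryptate, cAMP-d2) after 30 min at room temperature.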
On the technique in general: qHTS replaces the single test concentration by a dilution series.
For `Cc1nnc(Sc2cc(NCCCO)c([N+](=O)[O-])c3nonc23)s1`, the Potency is 33.8 µM (active).

As for `Cc1cc(C)n2c(C)nnc2c1`, the Potency result is “inactive”.

Consider `COc1cccc(N2CCN(c3ncnc4c3cnn4-c3ccc(C)cc3C)CC2)c1`, for which the Potency is 10.7 µM (active).

With `O=C(Nc1ccc2nc3n(c(=O)c2c1)CCCCC3)C(=O)N1CCN(c2ccccc2F)CC1`, the Potency result is “inactive”.

Take `COc1cccc(O)c1CN1CCC(C(=O)Nc2ccc(Oc3cccnc3)cc2)CC1`: the Potency result was “inactive”.

`COc1ccc(C(C(=O)NC(C)(C)C)N(CCc2ccccc2)C(=O)CCC(=O)Nc2cc(C)on2)cc1` (configuration not stated): the Potency entry was “inactive”.

On to `CCN(c1cccc(C)c1)S(=O)(=O)c1cn(CC(=O)OC)c2ccc([N+](=O)[O-])cc12`, for which the Potency entry was “inactive”.

As to `COc1ccc(/C=C2\CC/C(=C\c3ccc(OC)c(OC)c3)C2=O)cc1OC`, the Potency is 19 µM (active).

In the case of `NS(=O)(=O)c1ccc(CCNC(=O)c2cc3ccccc3s2)cc1`, the Potency result is “inactive”.

Turning to `N#C/C(=N/Nc1ccc(OC(F)(F)F)cc1)C(N)=S`, the Potency was 6.01 µM (active).

Take `CCOc1ccccc1N1CCN(C(=O)CCCN2C(=O)c3cccc4cccc(c34)C2=O)CC1`: the Potency was 30.1 µM (active).

On to `O=c1c2nncn2c2cccnc2n1CCNc1ncc(C(F)(F)F)cc1Cl`, for which the Potency result was “inactive”.

With `CCOc1ccc2nc(NC(=O)c3ccc(OCC4CCCO4)cc3)sc2c1` (configuration not stated), the Potency was 30.1 µM (active).

With `O=C(CSc1nnc(NC(=O)c2cccc(Br)c2)s1)NCC1CCCO1` (configuration not stated), the Potency result is “inactive”.

For `COc1ccc(NC(=O)CSc2nc3[nH]c(=O)[nH]c(=O)c3s2)cc1OC`, the Potency entry is “inactive”.

In the case of `COc1ccc(-n2nc(C(=O)NCC(=O)NCCCN3CCN(C)CC3)c3ccccc3c2=O)cc1`, the Potency entry is “inactive”.

Take `CCn1c(Cl)c(C=O)s/c1=N\S(=O)(=O)c1ccccc1`: the Potency is 21.3 µM (active).

As to `CCS(=O)(=O)c1ccc(C(=O)Nc2ccccc2)c(Cl)c1Cl`, the Potency result is “inactive”.

For the compound `Cc1ncsc1CCOC(=O)C1C2CC3CC(C2)CC1C3` (configuration not stated), the Potency was 30.1 µM (active).

For the compound `O=C(c1ccco1)N1N=C(C2CCCCC2)CC1(O)C(F)(F)F` (configuration not stated), the Potency entry is “inactive”.

Take `COc1ccc(CCNc2ncnc3sc(C)cc23)cc1OC`: the Potency was 19 µM (active).

For `COc1ccc(NC(=O)/C(Cl)=C(/Cl)S(=O)Cc2ccccc2Cl)cn1` (configuration not stated), the Potency is 21.3 µM (active).

As for `Cc1ccc(S(=O)(=O)N2CCOCC2)cc1N/N=C(\C#N)c1nc2ccccc2[nH]1`, the Potency entry was “inactive”.

On to `O=C(NNC(=O)c1n[nH]c(=O)c2ccccc12)c1ccc(Br)cc1`, for which the Potency entry is “inactive”.

Turning to `Cc1cc(/C=C2\Sc3ccccc3N2C)cc(C)[n+]1CC1CCCO1` (configuration not stated), the Potency is 30.1 µM (active).

On to `N#CC1=C(C2CC2)CC(c2ccccc2)C(C#N)=C1N` (configuration not stated), for which the Potency result is “inactive”.

Regarding `COc1ccc(Cl)cc1NC(=O)C1CCN(C(=O)C2CC(=O)N(c3ccc(C)cc3)C2)CC1` (configuration not stated), the Potency entry was “inactive”.

With `Cc1cccc2c1-c1sc(C(=O)NCCCN3CCCC(C)C3)cc1CO2` (configuration not stated), the Potency entry was “inactive”.

On to `COc1ccccc1C(=O)Nc1nnc(SCC(=O)NC2CCCC2)s1`, for which the Potency result is “inactive”.

For the compound `CC(C)(C)OC(=O)NCCCCCc1cn([C@@H](CO)C(=O)NCCCCCCCCCCC(=O)N2CCN(C(=O)OC(C)(C)C)CC2)nn1`, the Potency is 16.9 µM (active).

Take `O=C(NCCS(=O)(=O)N1CCN(c2ccccc2)CC1)C1CC(=O)N(c2ccccc2)C1` (configuration not stated): the Potency result is “inactive”.

Turning to `Cc1ccc(-n2[nH]c(C)c(/C=N/Nc3ccc([N+](=O)[O-])cc3[N+](=O)[O-])c2=O)cc1C`, the Potency was 2.39 µM (active).

In the case of `CSCc1cc(N2CCOCC2)nc(SCc2ccc(Cl)cc2Cl)n1`, the Potency entry is “inactive”.

As to `CCOc1ccc(-c2csc(/C(C#N)=C\c3ccc(O)c([N+](=O)[O-])c3)n2)cc1`, the Potency is 6.01 µM (active).

Regarding `CCn1nc(C)c(CN2CCCC(CNS(=O)(=O)c3ccc(OC)cc3)C2)c1C` (configuration not stated), the Potency result is “inactive”.

With `O=C(Nc1ccc(C(F)(F)F)cc1)c1csc(-c2ccncc2)n1`, the Potency was 60.1 µM (active).

In the case of `Cc1ccc(CNC(=O)CSc2nnc3c(n2)[nH]c2ccccc23)cc1`, the Potency entry was “inactive”.

`CC1CC1C(=O)N1CCN(S(=O)(=O)c2cc(C(F)(F)F)cc(C(F)(F)F)c2)CC1` (configuration not stated): the Potency is 30.1 µM (active).

For `Cc1cc(C)c(S(=O)(=O)c2c(C)cccc2C)c(Cl)n1`, the Potency is 23.9 µM (active).

`Cc1nc2ccc(C(=O)Nc3ccc4nc[nH]c4c3)cc2[nH]1`: the Potency result was “inactive”.

In the case of `COc1ccc(-c2cn(CCCOCc3ccccc3)nn2)cc1`, the Potency entry is “inactive”.

In the case of `CC(C)C(c1nnnn1Cc1ccco1)N1CCN(c2nc3ccccc3s2)CC1` (configuration not stated), the Potency is 30.1 µM (active).

Consider `CC(=O)Nc1nc(C)c(Oc2ccc(C)cc2)c(=O)[nH]1`, for which the Potency entry was “inactive”.

Turning to `C/C(=N\NC(=O)c1nnn(-c2nonc2N)c1-c1ccc(Cl)c(Cl)c1)c1ccncc1`, the Potency entry is “inactive”.

`CC(=O)N1c2ccc(S(=O)(=O)NCCC(=O)Nc3ccccc3C)cc2CC1C` (configuration not stated): the Potency result was “inactive”.

Regarding `CCOc1ccccc1NC(=O)CSc1nc2ccccc2c(=O)n1CC1CCCO1` (configuration not stated), the Potency result is “inactive”.

`CC(CNC(=O)c1cc(COc2ccc3ncccc3c2)on1)c1ccccc1` (configuration not stated): the Potency was 23.9 µM (active).

Consider `CC(C)N(Cc1ccccc1)C(=O)COC(=O)c1cnc(Cl)c(Cl)c1`, for which the Potency was 23.9 µM (active).

`O=C(NCCN1CCOCC1)c1c(Cl)cccc1Cl`: the Potency result is “inactive”.

For `CC1CCC(C(C)C)C(OC(=O)Cn2c(-c3ccccc3)[n+](C)c3ccccc32)C1` (configuration not stated), the Potency was 30.1 µM (active).

In the case of `CCS(=O)(=O)c1ncc(Cl)c(C(=O)Nc2ccc(S(=O)(=O)N(C)c3ccccc3)cc2)n1`, the Potency was 19 µM (active).

Take `CC(C)C(=O)Nc1c(-c2ccc(Cl)cc2)c(=O)c2ccccc2n1C`: the Potency result is “inactive”.

As for `CCC(C)Sc1ccc(-c2nc3ccc(C)cn3c2NCc2ccccc2)cc1OC` (configuration not stated), the Potency was 21.3 µM (active).

For `CC(C)(C)OC(=O)N1CCC(CC2CC(c3cccc(Br)c3)=NO2)(C(=O)NCC2CCCCC2)CC1` (configuration not stated), the Potency result was “inactive”.

In the case of `C1=C(CCNc2ncnc3c2[nH]c2ccccc23)CCCC1`, the Potency was 23.9 µM (active).

Take `O=C(NCCc1ccccc1)c1cccnc1N1CCCCCC1`: the Potency entry is “inactive”.

On to `Cc1cc(NC(=O)c2cc(-c3ccco3)on2)nn1Cc1ccc(Cl)cc1`, for which the Potency was 30.1 µM (active).

Turning to `COCc1c(C(=O)Nc2cccc(S(=O)(=O)N3CCCCC3)c2)oc2ccccc12`, the Potency result is “inactive”.

On to `Cc1ccc(C(=O)Nc2ccc(Br)c(C(F)(F)F)c2)cc1`, for which the Potency was 23.9 µM (active).

Regarding `CSc1nc(N)nc(SCC(=O)Nc2ccc(Cl)cc2)c1C#N`, the Potency was 30.1 µM (active).

Take `O=S(=O)(Nc1cc(Cl)ccc1-n1cncn1)c1cc(Br)ccc1Br`: the Potency is 15.1 µM (active).

As for `CC1CCc2c(sc(NC(=O)c3ccco3)c2C(=O)O)C1` (configuration not stated), the Potency result was “inactive”.

For `COc1cccc(CNC(=O)c2nnn(CC(=O)Nc3cc(Cl)ccc3C)c2N)c1`, the Potency result is “inactive”.

For `COc1ccc(C(CC(=O)N2CCOCC2)c2c(OC)cc(OC)c3c(-c4ccccc4)cc(=O)oc23)cc1` (configuration not stated), the Potency result is “inactive”.

As for `CCOC(=O)COc1ccc(Br)cc1/C=C/c1[nH]c(=O)[nH]c(=O)c1[N+](=O)[O-]`, the Potency was 23.9 µM (active).

On to `N#C/C(=C\c1ccc(O)c([N+](=O)[O-])c1)c1nc2ccccc2s1`, for which the Potency was 6.75 µM (active).

In the case of `CN(C)S(=O)(=O)N1CCN(c2ccnc3cc(Cl)ccc23)CC1`, the Potency entry is “inactive”.

Take `O=C(Nc1ccccc1Cl)/C(Cl)=C(\Cl)S(=O)c1ccccc1` (configuration not stated): the Potency was 26.9 µM (active).

As for `COc1ccccc1C(=O)NCCC(=O)Nc1ccc(OC(F)(F)F)cc1`, the Potency result was “inactive”.

For the compound `COc1ccc(N2CCN(C(=O)[C@H](C)NC(=O)c3ccccc3Cl)CC2)cc1`, the Potency entry was “inactive”.

In the case of `COc1cc(C(C)=O)ccc1OCC(=O)Nc1ccc(C)c(S(=O)(=O)N2CCCCCC2)c1`, the Potency was 19 µM (active).

For the compound `O=[N+]([O-])c1cccc(S(=O)(=O)Nc2nc3ccccc3nc2Nc2cccc(S(=O)(=O)N3CCCCC3)c2)c1`, the Potency was 12 µM (active).

For `O=C(COc1ccc(-c2ccccc2)cc1)Nc1cccnc1`, the Potency was 37.9 µM (active).

With `COc1cccc(CNC(=O)CN2C(=O)CSc3ccc(S(=O)(=O)N4CCOCC4)cc32)c1`, the Potency entry is “inactive”.

On to `Cc1ccc(-n2c(Cl)c(Cl)nc(Cl)c2=O)cc1`, for which the Potency is 26.9 µM (active).

As for `COc1ccc(N2C(=O)NC(NS(=O)(=O)c3ccc(Cl)cc3)(C(F)(F)F)C2=O)cc1` (configuration not stated), the Potency result was “inactive”.

In the case of `CCOc1ccccc1NC(=O)C1(S(=O)(=O)c2ccc(Cl)cc2)CC1`, the Potency entry is “inactive”.

Regarding `Cc1cc(NC(=O)c2ccccc2)c(Cl)cc1N`, the Potency result is “inactive”.

`CC(=O)N/N=C\c1ccccc1OC/C=C/c1ccccc1`: the Potency entry was “inactive”.

`O=[N+]([O-])c1c(NCCO)cc(Sc2nc3ccccc3s2)c2nonc12`: the Potency was 23.9 µM (active).

As for `CCCn1nc([N+](=O)[O-])c(C(C#N)c2nc3ccccc3o2)c(Cl)c1=O` (configuration not stated), the Potency is 6.01 µM (active).

In the case of `O=C(CSc1ccc(F)cc1)N1CCC(c2nc3ccccc3s2)CC1`, the Potency is 37.9 µM (active).

Consider `CC(=O)c1ccc(NC(=O)C(C)N(C)CC(=O)Nc2ccc(N3CCOCC3)cc2)cc1` (configuration not stated), for which the Potency entry was “inactive”.

Regarding `CCN(CC)c1ccc2nc3ccccc3[n+](CC)c2c1`, the Potency is 13.5 µM (active).

With `O=[N+]([O-])c1cc(Br)c(O)c(/C=N/Nc2nc3ccccc3s2)c1`, the Potency is 2.39 µM (active).

Regarding `Cc1sc2ncnc(N3CCN(CCOc4ccc(Cl)cc4)CC3)c2c1C`, the Potency was 19 µM (active).

With `O=C1C=C(c2ccc3[nH]ccc3c2)C[C@@H](c2ccc(Cl)cc2)C1`, the Potency result was “inactive”.

`COc1ccc(/C=C/C(=O)c2ccc(NS(=O)(=O)c3ccc(C)cc3)cc2)cc1O`: the Potency is 23.9 µM (active).

Turning to `Cc1ccc(C)c(N2CCN(S(=O)(=O)c3ccc4c(c3)CC(C)N4C(=O)C3CC3)CC2)c1` (configuration not stated), the Potency result is “inactive”.

Consider `CCCn1c(COc2ccccc2OC)nc2ccccc21`, for which the Potency result is “inactive”.

Consider `Cc1ccnc(OC(C(=O)O)C(OCCc2ccccc2)(c2ccccc2)c2ccccc2)n1` (configuration not stated), for which the Potency entry was “inactive”.

In the case of `O=C(Nc1nc(-c2cccs2)cs1)c1cccc(S(=O)(=O)N2CCCCCC2)c1`, the Potency entry was “inactive”.

Regarding `COc1ccc(-c2csc(/C(C#N)=C\c3ccc(O)c([N+](=O)[O-])c3)n2)cc1OC`, the Potency is 1.9 µM (active).

As to `Cc1ccc(S(=O)(=O)/N=C2/NC(=O)/C(=C\c3cc(Br)cc(Br)c3O)S2)cc1`, the Potency was 15.1 µM (active).

In the case of `CC(=O)N1c2ccc(S(=O)(=O)N3CCC(C(=O)NC(C)c4ccccc4)CC3)cc2CC1C` (configuration not stated), the Potency result is “inactive”.

For `Nc1c(C(=O)NCc2ccc3c(c2)OCO3)nnn1CC(=O)Nc1ccc(Br)cc1`, the Potency entry is “inactive”.

Regarding `CN(c1ccccc1)S(=O)(=O)c1ccc(NC(=O)c2nc(S(C)(=O)=O)ncc2Cl)cc1`, the Potency was 21.3 µM (active).

The values are drawn from PubChem BioAssay AID602292 (National Center for Advancing Translational Sciences (NCATS), 2012).
